Experimental data as given in PubChem BioAssay (NCI).
About 79,000 compounds went through this panel and 15% of them were active in at least one assay; those are over-represented in the sample as a whole. The source made the active and inactive calls. Rule as the data show it: active = growth inhibition above about 70%; inactive = the rest.

What was measured:
[1] = NCI Yeast Anticancer Drug Screen. Data for the rad50 strain (AID 155);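 also: 0% = growth of vehicle-only cultures of the same strain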; conditions: S. cerevisiae rad50 strain growth inhibition; at 50.0 µM; hits give high values
Summary of the method: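 Genetically altered yeast (DNA repair pathway); compound treatment; growth inhibition vs vehicle ctrl.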

[2] = NCI Yeast Anticancer Drug Screen. Data for the mec2-1 strain (AID 157); conditions: S. cerevisiae mec2-1 strain, at 50.0 µM, hits give high values
Summary of the method: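 Using mec2-1 yeast: add compound, measure growth, express inhibition versus vehicle-treated cultures.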

[3] = NCI Yeast Anticancer Drug Screen. Data for the sgs1 mgt1 strain (AID 161);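 also: 0% = growth of cultures given vehicle only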; conditions: S. cerevisiae sgs1 mgt1 strain, at 50.0 µM, hits give high values
Summary of the method: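 Percent growth inhibition was derived by comparing compound-exposed mutant yeast with vehicle-exposed cultures. The strain carries alterations in DNA damage repair.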

[4] = NCI Yeast Anticancer Drug Screen. Data for the cln2 rad14 strain (AID 165);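 also: 0% = growth equal to vehicle treated cultures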; conditions: S. cerevisiae cln2 rad14 strain, at 50.0 µM, hits give high values
Summary of the method: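 Yeast strain cln2 rad14, bearing defects in cell cycle control and DNA repair, serves as the test system; values reflect growth inhibition compared with vehicle.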

[5] = NCI Yeast Anticancer Drug Screen. Data for the bub3 strain (AID 167); conditions: S. cerevisiae bub3 mutant strain, at 50.0 µM, hits give high values
Summary of the method: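 Yeast carrying a defined mutation is treated with each compound, and growth is compared with that of vehicle-exposed cells to give inhibition.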

[6] = NCI Yeast Anticancer Drug Screen. Data for the mlh1 rad18 strain (AID 175); conditions: S. cerevisiae mlh1 rad18 strain growth inhibition; at 50.0 µM; hits give high values
Summary of the method: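 Steps: expose repair-defective yeast to compound; measure growth; express inhibition against vehicle-treated controls.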

Measured: growth inhibition

O=C1CCCC2=C1C(c1ccccc1)/C(=N/O)O2 (stereo unspecified)
inactive: [1] 14.6% | [2] -11.2% | [3] -4.45% | [4] -12.1% | [5] 8% | [6] 16.1%

O=C(Nc1ccc([N+](=O)[O-])cc1)Nc1nccnn1
inactive: [1] 5.15% | [2] -13.1% | [3] 10.6% | [4] -39.9% | [5] 8.4% | [6] -0.8%

O=C(O)c1nc(-c2ccc(S(=O)(=O)O)cc2)[nH]c1C(=O)O
inactive: [1] -7.15% | [2] -0.25% | [3] 14% | [4] -24.8% | [5] -6.05% | [6] -3.6%

O=Nc1ccc(Br)cc1
inactive: [1] -8.2% | [2] 0.35% | [3] -11.7% | [4] 5.8% | [5] 13.1% | [6] -7.5%

N/N=C1/C(=O)N(c2ccc(S(N)(=O)=O)cc2)C(=O)C1C(=O)Nc1ccc(S(N)(=O)=O)cc1 (stereo unspecified)
inactive: [1] -4% | [2] 15.6% | [3] -0.9% | [4] 30.6% | [5] 0.25% | [6] 12.1%

CC(=O)NCCSSCCCCS(=O)O
inactive: [1] -19.1% | [2] -20.1% | [3] 7.85% | [4] 11.3% | [5] 6.05% | [6] -5.35%

COc1ccc(NC(=O)COc2cc(Cl)c(Cl)cc2Cl)cc1
inactive: [1] -3.7% | [2] 6.8% | [3] 2.05% | [4] 11.9% | [5] 3.9% | [6] -17.9%

CC(NC(=O)OCc1ccccc1)C(=O)Nc1ccc(C(=O)O)c(O)c1 (stereo unspecified)
inactive: [1] 5.55% | [2] -5.1% | [3] 11.9% | [4] -9% | [5] 45.1% | [6] -10.8%

N#Cc1c(O)cc(=O)n2c1[nH]c1ccccc12
inactive: [1] -15.2% | [2] -24.3% | [3] -22% | [4] -10.3% | [5] 10.5% | [6] -4.15%

C(=N\Nc1nc2ccccc2s1)/c1cccs1
inactive: [1] 16.9% | [2] 33% | [3] 23.6% | [4] 16.1% | [5] 36.4% | [6] 29.4%

CCCC[P+](C)(CC[P+](C)(c1ccccc1)c1ccccc1)c1ccccc1 (stereo unspecified)
inactive: [1] 36.3% | [3] 69% | [6] 37.3%
active: [2] 80.8% | [4] 96.5% | [5] 98.1%

COc1ccc(/C=C2\N=C(N/N=C\C(O)C(O)C(O)C(O)CO)NC2=O)cc1 (stereo unspecified)
inactive: [1] -7.3% | [2] -0.3% | [3] 9.2% | [4] 5.45% | [5] -3.8% | [6] -49.8%

CN(C)CCCNC(=O)/C=C\C(=O)O
inactive: [1] 5.8% | [2] 3.9% | [3] 0.15% | [4] -4.9% | [5] 2.6% | [6] -6.15%

COc1cc(CCC(=O)NS(=O)(=O)c2ccccc2)cc(OC)c1OC
inactive: [1] 4.2% | [2] 1.9% | [3] -6.75% | [4] -2.85% | [5] -3.85% | [6] 10.2%

CCCC1(CCC)OC(=O)C(CC)(CC)C(=O)O1
inactive: [1] -10.8% | [2] -3.2% | [3] -1.6% | [4] -23.2% | [5] 14.1% | [6] -6%

CSC1(C)CC2C(CC1N1CCCCC1)C2(C)C (stereo unspecified)
inactive: [1] -28.4% | [2] -16.4% | [3] -46.4% | [4] 5.8% | [5] -24% | [6] -35.9%

O=C(CCCl)NNC1=NCCCN1
inactive: [1] 2.5% | [2] -14.3% | [3] -15.4% | [4] 23.2% | [5] -4.35% | [6] -0.05%

O=C(N/N=C/C=C/c1ccccc1)NNC(=O)c1cc([N+](=O)[O-])cc([N+](=O)[O-])c1
inactive: [1] 31% | [2] 10.8% | [3] 38.3% | [4] 13.8% | [5] 2.65% | [6] 24.2%

O=C(/C=C/c1ccc(OCCSCCCCCCCCCCSCCOc2ccc(/C=C/C(=O)c3ccc(Cl)cc3)cc2)cc1)c1ccc(Cl)cc1
inactive: [1] -26.9% | [2] -25.1% | [3] -21.9% | [4] 13.7% | [5] -8.95% | [6] -29.9%

COc1cc(CO)c(CC(=O)NCCCc2ccccc2)cc1OC
inactive: [1] 37.8% | [2] -44.5% | [3] -12.5% | [4] -2.85% | [5] -14.2% | [6] -47.5%

CC(C)(C)c1ccc(O)c(CNCCO)c1
inactive: [1] 21.1% | [2] -6.65% | [3] -3.25% | [4] -28.1% | [5] 3.9% | [6] 8.05%
